{
  "source": "PubChem BioAssay (EPA / NIEHS)",
  "note": "Inconclusive results are not listed. Activity calls are given as the source filed them. How the source made its calls: active means hit-call score of the fitted dose curve at least 0.9, where 1 is the maximum; inconclusive means response in the unintended direction; inactive means score below 0.9.",
  "data": [
    {"experiment": "Tanguay_ZF_120hpf_JAW_legacy: (Legacy) Oregon State University Tanguay Lab 120 Hour Post-fertilization zebrafish Assay for Jaw Malformation (AID 2283638);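 on AC50: active means more embryos with jaw malformation than DMSO controls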", "description": "Tanguay_ZF_120hpf_legacy is a whole embryo, multiplexed endpoint assay using zebrafish larvae exposed for 120 hours post fertilization on a 96-well plate.Tanguay_ZF_120hpf_JAW_legacy is one of one assay component(s) measured or calculated from the Tanguay_ZF_120hpf_legacy assay. It is designed to make measurements of zebrafish development as detected with brightfield microscopy of developing zebrafish embryos.Data from the assay component Tanguay_ZF_120hpf_JAW_legacy was analyzed into 1 assay endpoints. This assay endpoint, Tanguay_ZF_120hpf_JAW_legacy, was analyzed in the positive analysis fitting direction relative to DMSO as the negative control and baseline of activity. Using a type of morphology reporter, gain-of-signal activity can be used to understand changes in developmentals as they relate to the whole embryo. To generalize the intended target to other relatable targets, this assay endpoint is annotated to the zebrafish development intended target family, where the subfamily is embryonic jaw development.\nZebrafish husbandry: Tropical 5D wild-type adult zebrafish were housed in at an approximate density of 1000 per 100 gallon tank at the Sinnhuber Aquatic Research Laboratory, Oregon State University, Corvallis, OR. Each tank was kept at standard laboratory conditions of 28C on a 14-h light/10-h dark photoperiod in fish water consisting of reverse osmosis water supplemented with a commercially available salt (Instant Ocean). Spawning funnels were placed into the tanks the night prior, and embryos were collected and staged. To increase bioavailability, the chorion was enzymatically removed using pronase (63.6mg/ml, >/= 3.5U/mg, Sigma-Aldrich: P5147) at 4 hours post fertilization (hpf) using a custom automated dechorionator.Chemical exposures: Six hpf dechorionated embryos were placed 1 embryo per well in a 96-well plate prefilled with 90 ul of EM using automated embryo placement systems (AEPS). Ten microliters of each row of dilution plate 2 was added to 2 exposure plates. The final DMSO concentration used was 0.64% (vol/vol). Thirty-two embryos were also exposed to 5uM trimethyltin chloride (positive control). Plates were sealed to prevent evaporation and foil covered to reduce light exposure and kept in a 28C incubator. Embryos were statically exposed until 120 hpf. At 24 hpf, embryos were assessed for photomotor response using a custom photomotor response analysis tool (PRAT) and for developmental toxicity endpoints (MO24: mortality at 24 hpf, DP: developmental progression, SM: spontaneous movement, and NC: notochord distortion). At 120 hpf, locomotor activity was measured using Viewpoint Zebralab and assessed for 18 endpoints. Zebrafish acquisition and analysis program (ZAAP), a custom program designed to inventory, acquire, and manage zebrafish data, was used to collect developmental endpoints as either present or absent (i.e., binary responses were recorded). If mortality occurred for an embryo (at either 24 or 120 hpf), the non-mortality endpoints were not measured.", "values": [
      {"smiles": "CCCCCCCCCCO", "outcome": "inactive"},
      {"smiles": "Cc1ccc(N(C)C)cc1", "outcome": "inactive"},
      {"smiles": "NS(=O)(=O)c1cc2c(cc1Cl)NCNS2(=O)=O", "outcome": "inactive"},
      {"smiles": "COc1ccc(C)cc1N", "outcome": "inactive"},
      {"smiles": "CCOC(=O)CCC(=O)OCC", "outcome": "inactive"},
      {"smiles": "CC(=O)OC/C=C(\\C)CCC=C(C)C", "outcome": "inactive"},
      {"smiles": "CN1CCCC1=O", "outcome": "inactive"},
      {"smiles": "NC(=O)Cn1c(=O)cc(CCN2CCN(c3nccc4sccc34)CC2)c2ccc(F)cc21", "outcome": "inactive"},
      {"smiles": "C1CCC(SSC2CCCCC2)CC1", "outcome": "inactive"},
      {"smiles": "CC(=O)OCCOCCOCCOC(C)=O", "outcome": "inactive"},
      {"smiles": "C=CCOC(=O)c1ccccc1C(=O)OCC=C", "outcome": "inactive"},
      {"smiles": "NCC1(Cc2noc(=O)[nH]2)CCCCC1", "outcome": "inactive"},
      {"smiles": "OC[C@@H](O)[C@@H](O)[C@H](O)[C@H](O)CO", "outcome": "inactive"},
      {"smiles": "Cc1nc(-c2ccc3c(c2)CCN(CCC2CCC(NC(=O)/C=C/c4ccc(F)cc4)CC2)CC3)no1", "note": "(stereo not given)", "outcome": "inactive"},
      {"smiles": "O=C(O)Cc1ccccc1Nc1c(Cl)cccc1Cl", "outcome": "inactive"},
      {"smiles": "Oc1ccc2ccccc2c1N=Nc1ccccc1", "AC50": "9.73 µM (active)"},
      {"smiles": "Cc1ccc(Cl)cc1", "outcome": "inactive"},
      {"smiles": "Nc1ccc2c(c1)C(=O)c1ccccc1C2=O", "outcome": "inactive"},
      {"smiles": "CNCc1cc(F)ccc1Oc1ccc(Cl)c(Cl)c1", "outcome": "inactive"},
      {"smiles": "NCCO", "outcome": "inactive"},
      {"smiles": "CCCc1cc(=O)[nH]c(=S)[nH]1", "outcome": "inactive"},
      {"smiles": "O=[N+]([O-])C(CO)(CO)CO", "outcome": "inactive"},
      {"smiles": "CC1(C)NC(=O)NC1=O", "outcome": "inactive"},
      {"smiles": "Cc1ccc2ncccc2c1", "outcome": "inactive"},
      {"smiles": "Cc1nc(C)nc(N2C[C@@H](C)N(c3ccnc([C@@H](C)O)n3)[C@@H](C)C2)n1", "outcome": "inactive"},
      {"smiles": "O=c1c(O)c(-c2ccc(O)c(O)c2)oc2cc(O)cc(O)c12", "outcome": "inactive"},
      {"smiles": "CCc1c(C(=O)NN2CCCCC2)nn(-c2ccc(Cl)cc2Cl)c1-c1ccc(Br)cc1", "outcome": "inactive"},
      {"smiles": "Nc1ccccc1N", "AC50": "49.4 µM (active)"},
      {"smiles": "COc1cc(-c2nc(NC(=O)c3cc4cc(C)cc(C)c4n3CC(=O)O)sc2CCC2CCCCC2)c(OC)cc1Cl", "outcome": "inactive"},
      {"smiles": "COc1cc(C=O)ccc1O", "AC50": "35.3 µM (active)"},
      {"smiles": "Cc1ccc(C)c(O)c1C", "outcome": "inactive"},
      {"smiles": "CC=Cc1ccc(O)c(OC)c1", "outcome": "inactive"},
      {"smiles": "COCCOC[C@H](CC1(C(=O)NC2CCC(C(=O)O)CC2)CCCC1)C(=O)Oc1ccc2c(c1)CCC2", "note": "(stereo not given in full)", "outcome": "inactive"},
      {"smiles": "CC(=O)Oc1ccccc1C(=O)O", "outcome": "inactive"},
      {"smiles": "Cc1c(C(=O)O)c(O)cc2c1C(=O)c1c(O)c([C@@H]3O[C@H](CO)[C@@H](O)[C@H](O)[C@H]3O)c(O)c(O)c1C2=O", "outcome": "inactive"},
      {"smiles": "c1cc(-c2ccncc2)ccn1", "outcome": "inactive"},
      {"smiles": "CCCCCC(=O)O", "outcome": "inactive"},
      {"smiles": "CCCCN(CCCC)CCCC", "outcome": "inactive"},
      {"smiles": "Nc1ccc(S(=O)(=O)c2ccc(N)cc2)cc1", "outcome": "inactive"},
      {"smiles": "COC(=O)c1ccc(O)cc1", "outcome": "inactive"}
    ]}
  ]
}
